Results published in PubChem BioAssay (NCATS).
Results filed as inconclusive are left out. Active and inactive are the calls of the source. Unless noted, calls follow the shape of the dose curve; as a rule, active = well fitted curve in either direction with a large enough effect (not every such curve was filed as active); inconclusive = small, poorly fitted or top-dose-only effect, or another doubt; inactive = flat fitted curve, though single readings scatter.

Tests used:
[1] = molecular target: Lysosomal acid glucosylceramidase (Homo sapiens) (UniProt P04062); assay: Glucocerebrosidase-p2 (AID 348; in the data active = potency below about 10 µM; also: potency is read from the fitted curve at half-maximal effect); details: purified GBA, blue fluorogenic substrate, 40 min
Lysosomal acid glucosylceramidase (Homo sapiens), sequence (P04062 whole entry, looked up): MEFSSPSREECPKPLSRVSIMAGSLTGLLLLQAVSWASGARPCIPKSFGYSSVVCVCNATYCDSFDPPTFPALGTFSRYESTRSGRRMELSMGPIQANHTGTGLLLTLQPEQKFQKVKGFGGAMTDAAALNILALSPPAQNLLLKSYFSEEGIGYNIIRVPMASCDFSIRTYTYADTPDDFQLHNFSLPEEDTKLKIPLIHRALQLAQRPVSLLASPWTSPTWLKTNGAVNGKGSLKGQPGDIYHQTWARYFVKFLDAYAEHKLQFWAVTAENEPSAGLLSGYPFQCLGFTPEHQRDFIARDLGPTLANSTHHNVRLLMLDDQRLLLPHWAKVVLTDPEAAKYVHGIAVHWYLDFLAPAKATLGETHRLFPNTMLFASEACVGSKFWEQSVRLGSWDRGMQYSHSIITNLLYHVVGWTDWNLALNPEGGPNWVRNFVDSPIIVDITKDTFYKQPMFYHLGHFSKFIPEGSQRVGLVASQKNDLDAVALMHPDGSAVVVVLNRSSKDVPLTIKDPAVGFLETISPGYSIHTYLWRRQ
Procedure, shortened: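 Normal human glucocerebrosidase (0.2 nM) with blue fluorogenic substrate (80 uM final) in citrate/phosphate pH 5.9 with 10mM sodium taurocholate, 0.01% tween-20; 40 min RT, NaOH/glycine stop; fluorescence Ex 365/Em 440; AC50 from a titration from 0.6 nM upwards.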

[2] = AP1 Signaling Pathway (AID 357); details: ME-180 AP-1-bla reporter, EGF-induced, beta-lactamase ratio, 5 h; at 7.69 µM (top of the series) unless noted; also: % is scaled to controls: 0 for no effect and ±100 for the full control effect
Procedure, shortened: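 AP-1-bla ME-180 cells with beta-lactamase reporter under AP-1 response element, stimulated with EC50 EGF; compounds titrated, 5 hours at 37 degrees Celsius. CCF4 read at 460/530 nm ratio; positive and negative modulators judged by AC50.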

[3] = molecular target: Cytochrome P450 1A2 (Homo sapiens) (UniProt P05177); assay: p450-cyp1a2 (AID 410; calls by dose curve; also: potency is read from the fitted curve at half-maximal effect;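 as to activity change, negative = inhibition: -100% = full effect of reference inhibitor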); details: recombinant CYP1A2, luciferin-ME demethylation, luminescence; series mostly up to 11.4 µM
Cytochrome P450 1A2 (Homo sapiens), sequence (P05177 whole entry, looked up): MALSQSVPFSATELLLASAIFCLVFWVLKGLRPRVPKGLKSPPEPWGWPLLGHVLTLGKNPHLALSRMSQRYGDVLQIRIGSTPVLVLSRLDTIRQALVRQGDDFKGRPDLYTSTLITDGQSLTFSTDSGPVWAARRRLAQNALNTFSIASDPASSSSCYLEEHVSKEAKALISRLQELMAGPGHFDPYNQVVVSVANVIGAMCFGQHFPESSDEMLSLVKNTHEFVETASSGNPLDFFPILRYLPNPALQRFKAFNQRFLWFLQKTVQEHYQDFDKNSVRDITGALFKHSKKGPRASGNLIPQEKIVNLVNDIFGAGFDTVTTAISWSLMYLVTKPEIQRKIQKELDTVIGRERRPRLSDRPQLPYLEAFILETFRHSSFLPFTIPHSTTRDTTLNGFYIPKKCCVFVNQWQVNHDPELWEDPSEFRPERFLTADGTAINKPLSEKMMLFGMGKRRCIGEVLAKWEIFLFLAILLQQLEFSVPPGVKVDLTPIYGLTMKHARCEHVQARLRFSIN
Procedure, shortened: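 Read-out is luminescence from luciferin produced by CYP1A2 demethylation of Luciferin-ME (100uM, at Km). Detection reagent stopped the 60 min NADPH-dependent reaction; signals were normalized to 57 uM furafylline.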

[4] = NFAT Signaling Pathway (AID 444); details: Jurkat NFAT-bla M1, carbachol, beta-lactamase ratio, 5 h; at 7.69 µM (top of the series) unless noted;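 also: carbachol stimulus at about its EC50 of 1 µM final; % is scaled to controls: 0 for no effect and ±100 for the full control effect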
Procedure, shortened: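 Jurkat cells with NFAT-driven β-lactamase reporter and co-expressed M1 receptor, stimulated with carbachol (final 1 uM, ~EC50), compound titration, 5 h at 37 °C. CCF4 loaded 1 h at RT; 460/530 nm ratio gave %activity and AC50.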

[5] = Stat Signaling Pathway (AID 446); details: ME-180 SIE beta-lactamase reporter, IL-6 stimulated, 5 h; at 7.69 µM (top of the series) unless noted;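 also: ME-180 cervical cancer cells given 40 pM IL-6 alongside compound; SIE-controlled beta-lactamase reporter measured as 460/530 nm FRET emission ratio; % is scaled to controls: 0 for no effect and ±100 for the full control effect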
Procedure, shortened: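 Compound effects on IL-6-induced STAT reporter activity were measured in ME-180 cells. After overnight culture, cells were co-treated with 40 pM IL-6 for 5 hrs before beta-lactamase substrate loading at room temperature.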

[6] = molecular target: Glucocorticoid receptor (Homo sapiens) (UniProt P04150); assay: GR-GFP Redistribution (AID 450;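 active = compounds whose dose series gives a full or clear partial fitted curve of increased nuclear translocation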; also: potency is read from the fitted curve at half-maximal effect); details: U2OS GR-GFP nuclear translocation, laser cytometry, 2 h
Glucocorticoid receptor (Homo sapiens), sequence (P04150 whole entry, looked up, the tested form may be a part): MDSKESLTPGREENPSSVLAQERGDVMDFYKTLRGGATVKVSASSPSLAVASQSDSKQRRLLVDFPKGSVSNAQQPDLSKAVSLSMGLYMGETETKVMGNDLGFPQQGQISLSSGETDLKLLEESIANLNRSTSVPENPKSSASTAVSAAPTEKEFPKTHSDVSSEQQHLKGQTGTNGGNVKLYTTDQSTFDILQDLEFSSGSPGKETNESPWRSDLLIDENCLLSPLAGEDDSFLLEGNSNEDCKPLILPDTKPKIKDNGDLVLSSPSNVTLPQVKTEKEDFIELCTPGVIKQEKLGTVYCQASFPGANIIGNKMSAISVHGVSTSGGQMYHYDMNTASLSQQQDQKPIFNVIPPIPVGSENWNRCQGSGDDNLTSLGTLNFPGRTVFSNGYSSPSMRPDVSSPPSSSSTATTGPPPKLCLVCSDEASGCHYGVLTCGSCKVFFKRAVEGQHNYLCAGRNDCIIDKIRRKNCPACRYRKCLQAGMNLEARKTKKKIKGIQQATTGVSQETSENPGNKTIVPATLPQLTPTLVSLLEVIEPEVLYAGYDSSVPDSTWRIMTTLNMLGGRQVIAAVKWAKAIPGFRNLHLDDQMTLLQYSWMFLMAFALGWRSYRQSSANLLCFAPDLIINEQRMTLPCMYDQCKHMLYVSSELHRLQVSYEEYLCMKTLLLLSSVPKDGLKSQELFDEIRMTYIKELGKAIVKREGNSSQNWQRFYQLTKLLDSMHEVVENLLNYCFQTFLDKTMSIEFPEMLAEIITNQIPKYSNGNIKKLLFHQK

[7] = molecular target: Glucocorticoid receptor (Homo sapiens) (UniProt P04150); assay: GR-EFC Redistribution (AID 451; calls by dose curve; also: potency is read from the fitted curve at half-maximal effect); details: CHO-K1 GR-EFC translocation, beta-gal luminescence, 2 h
Procedure, shortened: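 CHO-K1 cells expressing nuclear EA and GR-ED fragments of b-gal; compounds titrated up to 46 uM final, 2 h at 37 C. GR nuclear translocation read as complemented b-gal luminescence after 1 h RT detection.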

[8] = molecular target: Mitogen-activated protein kinase 10 (Mus musculus) (UniProt Q61831); assay: JNK3 AlphaScreen Assay (AID 530); details: JNK3 lysate, c-Jun phosphorylation; series mostly up to 57.1 µM;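 also: kinase came from lysate of stimulated human HepG2 cells; signal reports phosphorylation of biotinylated GST-cJun 1-79 at Ser73 with 10 µM ATP; % is scaled to controls: 0 for no effect and ±100 for the full control effect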
Procedure, shortened: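 HepG2 lysate (IL-1b/TNFa pre-activated) + biotin-GST-cJun 1-79 + anti-pSer73 cJun; cpd titration, 15 min RT; ATP 10 uM start; Tris pH 7.6, MgCl2, DTT, vanadate; beads in EDTA buffer; AlphaScreen.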

[9] = molecular target: Cytochrome P450 3A4 (Homo sapiens) (UniProt P08684); assay: qHTS Assay for Activators of Cytochrome P450 3A4 (AID 885; active = well fitted curve in the direction sought with a large enough effect; an effect the other way counts as inactive or inconclusive; also: nearly all actives have a fitted effect of over 65% in size; also: potency is read from the fitted curve at half-maximal effect); details: recombinant CYP3A4, Luciferin-PPXE luminescence, 60 min; series mostly up to 57.1 µM
Cytochrome P450 3A4 (Homo sapiens), sequence (P08684 whole entry, looked up): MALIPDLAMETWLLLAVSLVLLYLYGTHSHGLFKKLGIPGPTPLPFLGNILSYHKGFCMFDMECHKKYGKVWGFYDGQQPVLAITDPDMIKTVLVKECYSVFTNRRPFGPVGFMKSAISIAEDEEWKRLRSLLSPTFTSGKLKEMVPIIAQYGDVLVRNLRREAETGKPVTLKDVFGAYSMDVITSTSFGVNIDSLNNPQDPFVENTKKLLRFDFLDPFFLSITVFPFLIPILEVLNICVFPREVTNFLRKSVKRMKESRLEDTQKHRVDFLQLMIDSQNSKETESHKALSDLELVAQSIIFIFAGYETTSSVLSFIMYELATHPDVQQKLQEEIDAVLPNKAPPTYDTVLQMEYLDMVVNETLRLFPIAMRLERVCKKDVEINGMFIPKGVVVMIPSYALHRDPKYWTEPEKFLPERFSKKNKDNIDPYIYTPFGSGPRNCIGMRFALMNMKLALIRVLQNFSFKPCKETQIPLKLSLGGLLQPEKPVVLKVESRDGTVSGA
Procedure, shortened: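 CYP3A4 activity: Luciferin-PPXE O-dealkylation, 25uM substrate, 200mM KPO4, RT throughout. Read-out is luciferase luminescence; higher values reflect activation.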

[10] = molecular target: Cytochrome P450 2D6 (Homo sapiens) (UniProt P10635); assay: qHTS Assay for Inhibitors and Substrates of Cytochrome P450 2D6 (AID 891; active = well fitted curve in the direction sought with a large enough effect; an effect the other way counts as inactive or inconclusive; also: potency is read from the fitted curve at half-maximal effect; nearly all actives have a fitted effect of over 60% in size); details: recombinant CYP2D6, luciferin-ME EGE luminescence; series mostly up to 11.4 µM
Cytochrome P450 2D6 (Homo sapiens), sequence (P10635 whole entry, looked up): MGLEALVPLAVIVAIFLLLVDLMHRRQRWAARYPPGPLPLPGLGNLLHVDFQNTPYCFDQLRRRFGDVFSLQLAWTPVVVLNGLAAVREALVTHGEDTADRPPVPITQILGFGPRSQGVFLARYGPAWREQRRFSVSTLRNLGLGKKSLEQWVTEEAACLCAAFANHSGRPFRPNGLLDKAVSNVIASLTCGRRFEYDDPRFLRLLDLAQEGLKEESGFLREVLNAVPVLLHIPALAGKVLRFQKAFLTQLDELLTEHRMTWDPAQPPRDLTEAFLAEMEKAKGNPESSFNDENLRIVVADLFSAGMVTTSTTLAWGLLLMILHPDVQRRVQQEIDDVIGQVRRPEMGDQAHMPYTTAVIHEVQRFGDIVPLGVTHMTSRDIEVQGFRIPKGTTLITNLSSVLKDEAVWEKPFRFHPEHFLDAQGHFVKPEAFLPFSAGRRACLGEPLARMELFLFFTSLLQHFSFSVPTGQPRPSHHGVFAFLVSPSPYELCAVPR
Procedure, shortened: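 Luminescent read-out of luciferin formed by 5 nM human CYP2D6 demethylating 30 uM Luciferin-ME EGE (Km level) over 60 min at room temperature after NADPH regeneration addition. Data normalized to full inhibition by 1.43 uM quinidine.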

[11] = molecular target: 3',5'-cyclic-AMP phosphodiesterase 4B (Homo sapiens) (UniProt Q07343); assay: qHTS Assay for Inhibitors of PDE-IV (AID 607; active = well fitted activation curve with a large enough effect in the main read-out, with a control signal flat, not every such curve was filed as active; also: % of control where 0% means no effect); details: HEK293 ACTOne CNG channel cells, membrane potential fluorescence; series mostly up to 22.9 µM
3',5'-cyclic-AMP phosphodiesterase 4B (Homo sapiens), sequence (Q07343 whole entry, looked up): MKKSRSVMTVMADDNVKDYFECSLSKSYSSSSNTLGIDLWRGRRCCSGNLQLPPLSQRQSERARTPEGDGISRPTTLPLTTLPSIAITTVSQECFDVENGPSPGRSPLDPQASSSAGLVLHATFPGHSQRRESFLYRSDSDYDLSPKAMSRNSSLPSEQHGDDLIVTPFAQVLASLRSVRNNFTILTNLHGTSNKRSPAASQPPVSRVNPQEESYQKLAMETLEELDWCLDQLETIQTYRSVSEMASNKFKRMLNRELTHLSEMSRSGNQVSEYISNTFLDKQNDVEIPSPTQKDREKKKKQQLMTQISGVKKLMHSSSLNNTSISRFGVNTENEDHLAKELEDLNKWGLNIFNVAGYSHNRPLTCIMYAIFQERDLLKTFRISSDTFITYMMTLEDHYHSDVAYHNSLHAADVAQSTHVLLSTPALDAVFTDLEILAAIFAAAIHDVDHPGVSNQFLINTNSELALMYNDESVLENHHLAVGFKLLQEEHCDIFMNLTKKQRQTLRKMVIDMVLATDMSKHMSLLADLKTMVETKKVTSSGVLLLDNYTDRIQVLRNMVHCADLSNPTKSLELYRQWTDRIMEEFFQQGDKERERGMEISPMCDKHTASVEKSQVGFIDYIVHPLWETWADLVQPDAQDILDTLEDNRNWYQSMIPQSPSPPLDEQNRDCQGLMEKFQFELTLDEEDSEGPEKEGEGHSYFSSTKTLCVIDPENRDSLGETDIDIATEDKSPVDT
Procedure, shortened: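 ACTOne HEK293 cells carry a modified cAMP-gated CNG channel and express endogenous PDE4; plated 1000 cells/well, compounds up to 22.9 uM final. Membrane-potential dye fluorescence (ex 535/em 590) was read; parental cells received 10 uM forskolin + 100 uM RO 20-1724.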

[12] = qHTS Assay for Identification of Small Molecule Agonists for Hypoxia Response Element Signaling Pathway (AID 914; active = well fitted activation curve with a large enough effect in the signal ratio, with a control signal flat, not every such curve was filed as active; the % refers to the signal ratio; also: % of control where 0% means no effect); details: ME-180 (cervical carcinoma) HRE-bla reporter, beta-lactamase ratio, CoCl2, 17 h; active compounds read high
Procedure, shortened: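 Positive modulation of EC50 CoCl2-induced hypoxia response element signaling is measured in ME-180 cells with a beta-lactamase reporter. Compounds are titrated, incubation runs 17 hours, and %Activity derives from the blue/green ratio.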

[13] = molecular target: Cytochrome P450 2C19 (Homo sapiens) (UniProt P33261); assay: qHTS Assay for Inhibitors and Substrates of Cytochrome P450 2C19 (AID 899; active = well fitted curve in the direction sought with a large enough effect; an effect the other way counts as inactive or inconclusive; also: % is scaled to controls: 0 for no effect and ±100 for the full control effect; nearly all actives have a fitted effect of over 60% in size); details: recombinant CYP2C19, luciferin-H EGE luminescence; series mostly up to 11.4 µM
Cytochrome P450 2C19 (Homo sapiens), sequence (P33261 whole entry, looked up): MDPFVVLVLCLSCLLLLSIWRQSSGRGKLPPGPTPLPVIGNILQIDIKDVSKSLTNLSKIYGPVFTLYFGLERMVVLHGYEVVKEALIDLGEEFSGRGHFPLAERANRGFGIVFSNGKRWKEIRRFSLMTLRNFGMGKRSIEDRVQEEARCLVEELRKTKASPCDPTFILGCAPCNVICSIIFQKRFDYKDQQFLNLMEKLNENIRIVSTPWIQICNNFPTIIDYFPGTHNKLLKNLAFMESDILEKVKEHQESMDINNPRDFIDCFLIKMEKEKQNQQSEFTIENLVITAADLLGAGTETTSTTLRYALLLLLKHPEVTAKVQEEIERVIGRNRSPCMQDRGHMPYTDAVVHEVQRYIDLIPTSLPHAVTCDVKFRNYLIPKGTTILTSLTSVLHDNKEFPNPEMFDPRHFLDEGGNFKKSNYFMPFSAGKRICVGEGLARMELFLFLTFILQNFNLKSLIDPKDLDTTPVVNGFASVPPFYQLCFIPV
Procedure, shortened: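 Luminescent read-out of luciferin formed from Luciferin-H EGE (10uM, equal to KM). Enzyme 5nM in 50mM KPO4; compound added, 10 min at 37C, then NADPH regenerating system for 60 min at 37C. Full inhibition defined by 57uM ketoconazole.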

[14] = molecular target: Cytochrome P450 3A4 (Homo sapiens) (UniProt P08684); assay: qHTS Assay for Inhibitors and Substrates of Cytochrome P450 3A4 (AID 884; active = well fitted curve in the direction sought with a large enough effect; an effect the other way counts as inactive or inconclusive; also: % is scaled to controls: 0 for no effect and ±100 for the full control effect; nearly all actives have a fitted effect of over 50% in size); details: recombinant CYP3A4, Luciferin-PPXE luminescence; series mostly up to 57.1 µM
Procedure, shortened: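 Luminescent readout of luciferin produced by CYP3A4 (20 nM) dealkylation of Luciferin-PPXE, 25 uM (its KM). NADPH-driven reaction ran 60 min at RT after 10 min compound preincubation; data scaled to 57 uM ketoconazole as 100% inhibition.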

CCC1=C(C[C@H]2NCCc3cc(OC)c(OC)cc32)C[C@H]2c3ccccc3CCN2C1
active: Potency [10] 0.316 µM
inactive: Potency [1] > 11.4 µM | activity change, negative = inhibition [2] 9.05% | Potency [3] | activity change, negative = inhibition [4] -19.1% | activity, negative = inhibition [5] 8.03% | Potency [6] > 46 µM | Potency [7] > 9.22 µM | activity change, negative = inhibition [8] 5.5% [at 11.4 µM] | activity change, positive = activation [9] -34.9% [at 11.4 µM]

COc1cc2c(cc1OC)[C@]13CC[N@+]4(C)CC5=CCO[C@H]6CC(=O)N2[C@@H]1[C@@H]6[C@@H]5C[C@]34O
inactive: Potency [1] > 11.4 µM | activity change, negative = inhibition [2] -12.3% | activity change, negative = inhibition [3] -11.4% [at 2.29 µM] | activity change, negative = inhibition [4] 4.86% | activity, negative = inhibition [5] -5.46% | Potency [6] > 46 µM | activity change, negative = inhibition [8] 1.38% [at 11.4 µM] | outcome [11] | activity change, positive = activation [9] -28.5% [at 11.4 µM]

NCCP(=O)(O)O
inactive: Potency [1] > 11.4 µM | activity change, negative = inhibition [2] 3.81% | Potency [3] | activity change, negative = inhibition [4] 9.11% | activity, negative = inhibition [5] 10.6% | Potency [6] > 46 µM | Potency [7] > 9.22 µM | activity change, negative = inhibition [8] 3.4% [at 11.4 µM] | outcome [11] | activation [12] 0.635%

O=C(O)CS(=O)(=O)C(c1ccccc1)c1ccccc1
inactive: Potency [1] > 11.4 µM | activity change, negative = inhibition [2] -6.22% | activity change, negative = inhibition [3] -15.7% [at 2.29 µM] | activity change, negative = inhibition [4] -2.65% | activity, negative = inhibition [5] 3.8% | Potency [6] > 46 µM | Potency [7] > 9.22 µM | activity change, negative = inhibition [8] 1.62% [at 11.4 µM] | outcome [11] | Potency [13]

O=C(O)C(=O)Cc1ccc2c(c1)OCO2
inactive: Potency [1] > 11.4 µM | activity change, negative = inhibition [2] 6.13% | activity change, negative = inhibition [4] 16.4% | activity, negative = inhibition [5] 3.17% | Potency [6] > 46 µM | Potency [7] > 9.22 µM | activity change, negative = inhibition [8] 4.31% [at 11.4 µM] | outcome [11] | Potency [13] | activation [12] -7.84%
active: Potency [3] 3.98 µM

Nc1nnnn1CCO
inactive: Potency [1] > 11.4 µM | activity change, negative = inhibition [2] 7.2% | activity change, negative = inhibition [4] 8% | activity, negative = inhibition [5] 12% | Potency [6] > 46 µM | Potency [7] > 9.22 µM | activity change, negative = inhibition [8] 3.27% [at 11.4 µM] | outcome [11] | activation [12] 12.2%
active: Potency [3] 6.31 µM

CC(=O)O[C@H]1CC[C@@]2(C)[C@@H](CC[C@H]3[C@H]2CC(=O)[C@]2(C)[C@@H]3C[C@@H](N3CC3)[C@H]2C(C)=O)C1
active: Potency [3] 0.0398 µM | Potency [9] 3.98 µM
inactive: Potency [1] > 11.4 µM | activity change, negative = inhibition [2] 4.13% | activity change, negative = inhibition [4] 13.1% | activity, negative = inhibition [5] 5.02% | Potency [6] > 46 µM | Potency [7] > 9.22 µM | activity change, negative = inhibition [14] 71.6% [at 11.4 µM] | Potency [13] | activation [12] 5.69%

Cc1c([C@@H](C)[C@H]2NC[C@H](C)C[C@@H]2O)ccc2c1C[C@@H]1[C@H]2CC=C2C[C@@H](O)CC[C@@]21C
inactive: Potency [1] > 11.4 µM | activity change, negative = inhibition [2] -4.38% | activity change, negative = inhibition [3] 1.3% [at 2.29 µM] | activity change, negative = inhibition [4] -6.08% | activity, negative = inhibition [5] -1.08% | Potency [6] > 46 µM | Potency [7] > 9.22 µM | outcome [11] | activity change, positive = activation [9] -38% [at 11.4 µM] | activation [12] 4.43%

O=C(O)C[O][Sb][O]CC(=O)O
inactive: Potency [1] > 11.4 µM | activity change, negative = inhibition [2] 4.83% | activity change, negative = inhibition [3] -7.8% [at 2.29 µM] | activity change, negative = inhibition [4] 6.08% | activity, negative = inhibition [5] 7.88% | Potency [6] > 46 µM | Potency [7] > 9.22 µM | outcome [11] | Potency [13]

C[n+]1c(/C=C\c2ccc(O)c3ncccc23)[se]c2ccccc21
inactive: Potency [1] > 11.4 µM | activity change, negative = inhibition [2] -7.45% | activity change, negative = inhibition [3] -22.7% [at 2.29 µM] | activity change, negative = inhibition [4] -19% | activity, negative = inhibition [5] 13% | Potency [6] > 46 µM | activity change, negative = inhibition [8] -13.6% [at 11.4 µM] | outcome [11] | activity change, positive = activation [9] -31.7% [at 11.4 µM]

NCCc1c[nH]c2ccc(OC(=O)C(=O)O)cc12
active: Potency [3] 2.51 µM
inactive: Potency [1] > 11.4 µM | activity change, negative = inhibition [2] 9.07% | activity change, negative = inhibition [4] 6.17% | activity, negative = inhibition [5] 10.1% | Potency [6] > 46 µM | activity change, negative = inhibition [8] 8.58% [at 11.4 µM] | outcome [11]

COc1cc2c(cc1OC)[C@@]13CCN4CC5=CCO[C@H](CC(=O)O)[C@@H]([C@H]1N2)[C@H]5C[C@H]43
inactive: Potency [1] > 11.4 µM | activity change, negative = inhibition [2] -1.41% | Potency [3] | activity change, negative = inhibition [4] 9.02% | activity, negative = inhibition [5] 1.37% | Potency [6] > 46 µM | Potency [7] > 9.22 µM | outcome [11]
